Shown are actives, neighbours in structure and some others; about 3.6% of the full set was active somewhere.
AmpC inh detg – inhibitors of E. coli AmpC beta-lactamase with detergent; P00811; AmpC hydrolysis of nitrocefin, absorbance 480 nm, 0.01% Triton; Potency, µM (series often up to 114 µM), for the others: at the highest dose activity change, negative = inhibition, actives largely listed as inhibitors; actives 0.041% (n = 370,000);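 note: 0% = no-compound wells and -100% = no-enzyme wells; nearly all actives have a fitted effect of over 25% in size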
Target sequence (P00811 whole entry, looked up): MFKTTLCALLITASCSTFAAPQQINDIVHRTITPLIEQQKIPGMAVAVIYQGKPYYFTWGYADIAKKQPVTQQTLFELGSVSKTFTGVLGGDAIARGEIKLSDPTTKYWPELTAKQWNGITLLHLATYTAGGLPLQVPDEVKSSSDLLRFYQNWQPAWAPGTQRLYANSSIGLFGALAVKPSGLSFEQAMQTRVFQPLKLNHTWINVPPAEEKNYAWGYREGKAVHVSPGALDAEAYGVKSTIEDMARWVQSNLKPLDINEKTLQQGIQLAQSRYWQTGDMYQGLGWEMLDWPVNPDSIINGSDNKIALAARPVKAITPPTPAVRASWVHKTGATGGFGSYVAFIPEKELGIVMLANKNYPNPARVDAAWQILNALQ
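20 mM phosphate pH 7.0 + 0.01% (detergent screen) or 0.0001% Triton X-100; 5.3 nM AmpC reagent; cpd preinc 15 min RT; nitrocefin (800 uM stock) to start; A480 q20 s × 4 min; Activity was normalised to no-enzyme and no-compound control wells.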
Sm TGR block – blocks Schistosoma mansoni thioredoxin glutathione reductase. Q962Y6. purified TGR, DTNB reduction, TNB absorbance 405 nm. Potency, µM (doses to about 114 µM), inactives show at the highest dose activity change, negative = inhibition, actives largely listed as inhibitors. actives 3% (n = 360,000). AID 485364; note: nearly all actives have a fitted effect of over 60% in size
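TGR 20 nM + NADPH 100 uM (dispensed conc.), cpd preinc 15 min RT; start with NADPH (500 uM addition) then DTNB (15 mM addition). Kinetic TNB absorbance, 405 nm filter. Four-parameter Hill fit across titration.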
AmpC no deterg – AmpC beta-lactamase inhibition without detergent; actives 0.52% (n = 330,000); Potency, µM (highest dose often 57.1 µM), without a hit: at the top dose activity change, negative = inhibition, most hits filed as inhibitors; AmpC nitrocefin hydrolysis, absorbance 480 nm, 0.0001% Triton; P00811;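 note: plate controls were no compound for no effect and no enzyme for full effect; nearly all actives have a fitted effect of over 20% in size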
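AmpC (5.3 nM in the dispensed reagent) in 20 mM phosphate pH 7.0 with 0.01% (detergent screen) or 0.0001% Triton X-100 was preincubated with compounds for 15 min at room temperature. Nitrocefin was then added from an 800 uM solution, and hydrolysis was followed at 480 nm.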
FBPA Giardia inh – blocks Giardia fructose-bisphosphate aldolase activity; AID 2451; purified Giardia FBPA; actives 0.71% (n = 290,000); A8B2U2; Potency, µM (series often up to 59.6 µM), for inactives: top-dose activity, negative = inhibition, usual class: inhibitors; note: nearly all actives have a fitted effect of over 55% in size
Target sequence (A8B2U2 whole entry, looked up): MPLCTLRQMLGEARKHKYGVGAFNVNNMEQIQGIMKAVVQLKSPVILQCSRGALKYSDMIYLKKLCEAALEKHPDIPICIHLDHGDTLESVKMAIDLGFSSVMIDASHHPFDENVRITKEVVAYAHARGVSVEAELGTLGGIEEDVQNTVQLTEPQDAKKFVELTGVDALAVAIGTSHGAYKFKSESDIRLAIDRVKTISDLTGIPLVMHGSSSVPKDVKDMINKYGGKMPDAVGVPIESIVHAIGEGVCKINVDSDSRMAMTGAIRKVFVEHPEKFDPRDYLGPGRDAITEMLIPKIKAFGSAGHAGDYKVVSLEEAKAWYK
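Giardia FBPA (40 nM reagent) was preincubated 10 min at RT with compound (up to 57.5 uM final), then substrate plus GAPDH/TPI/NAD/arsenate coupling system with diaphorase/resazurin was added; resorufin fluorescence (525/598 nm) was read after 20 min.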
Numbers without * were called inactive; u = inconclusive; x = no result shown; [ ] = remark or other dose. Calls come from the whole dose curve; as a rule, active = well fitted curve in the direction sought with a large enough effect; inconclusive = small, poorly fitted or top-dose-only effect, or another doubt; inactive = no such curve, though single readings can be large; an effect the other way counts as inactive or inconclusive. Unless noted, % is set by controls: 0 for no effect and ±100 for the full control effect; potency is the fitted concentration of half-maximal effect.

SMILES	AmpC inh detg	Sm TGR block	AmpC no deterg	FBPA Giardia inh
Cn1c2ccccc2c(=O)c2ccc(C#Cc3ccccn3)cc21	u	32µM*	-19%	-2%
CC(N)COC(=O)C(CCCCN)NC(=O)Cc1c(-c2ccc3ccccc3c2)[nH]c2c1ccc1ccccc12 (stereo not given)	x	x	x	1%
CCN(CC)CCCN1C=C2C(=O)C(C)(OC(=O)C3CCCC3)C(=O)C(c3ccccc3)=C2C=C1CCCC(=O)OC (stereo not given)	-6%	u	98%	u
COC(=O)CCC(=O)OC1(C)C(=O)C2=CN(C(CO)CO)C(c3ccc(OC)cc3)=CC2=C(Br)C1=O (stereo not given)	-1%	u	63%	0.63µM*
O=C(Nc1ccc(Cl)cc1)c1nc[nH]c1C(=O)NCCCNC(=O)c1[nH]cnc1C(=O)Nc1ccc(Cl)cc1	x	x	-26%	x
CCCSC1=N/C(=C\C=C\c2ccco2)C(=O)S1	-7%	32µM*	-13%	u
Cn1c(CC(=O)Nc2ccccc2F)nnc1SCC(=O)Nc1nccs1	0%	0%	-17%	-5%
Cc1cccc(C)c1NC(=O)CN(Cc1ccc(Br)cc1)S(=O)(=O)c1ccccc1	-7%	2%	x	x
COc1cccc(C2CC(c3ccccc3C)n3nc(N)nc3N2)c1 (stereo not given)	u	4%	2.8µM*	2%
Cc1ccc(NCCC(=O)c2cccs2)cc1C	0%	0%	-35%	1%
Cc1ccc(OCC(=O)NCc2ccco2)cc1C	u	35µM*	-15%	-5%
COc1ccc(N2C(=O)NC(=O)/C(=C/c3ccc([N+](=O)[O-])s3)C2=O)cc1	-2%	7.1µM*	-34%	u
CCCCn1nnc(NC(=S)NC(=O)c2cccs2)n1	0%	u	-17%	u
COc1ccccc1-c1nc(C(=O)NCC2CCCO2)cc2c1[nH]c1ccccc12 (stereo not given)	-16%	-22%	45%	-14%
Cc1ccc(N2C(=O)CS(=O)(=O)CC2=O)cc1	9%	8.9µM*	-32%	2%
O=C(Cn1c(=O)oc2cc(S(=O)(=O)N3CCCC3)ccc21)NC1CCCc2ccccc21 (stereo not given)	u	-1%	10µM*	4%
CCN(C(=O)c1sc2nc3n(c(=O)c2c1C)CCCCC3)c1ccc(OC)cc1	3%	22µM*	x	x
Cc1nc(NC(=O)c2ccccc2)sc1C1(C)CC(c2ccccc2F)=NO1 (stereo not given)	4%	u	-44%	-11%
COC(=O)[C@@H](Cc1c[nH]c2ccccc12)NC(=O)CCC(=O)c1ccc(Br)cc1	0%	8%	21%	-6%
CCC(C)(C)n1nnnc1C(c1ccc(C)cc1)N1CCC(C)CC1 (stereo not given)	u	0%	30%	-14%
COc1ccc(NC(=O)c2cccc3ccccc23)cc1	-18%	89µM*	-30%	-3%
CCCc1[nH][nH]c(=O)c1C(c1ccccc1)C(C#N)C#N (stereo not given)	-10%	2.5µM*	-30%	-7%
COC(=O)CN1C(=O)[C@H]2[C@@H](c3ccc(C)o3)N3C(=O)CN(Cc4ccccc4)C(=O)[C@@]3(C)[C@H]2C1=O	3%	22µM*	48%	-2%
CC(C)(C)OC(=O)N1CCC(c2c(C(=O)N3CCN(c4ccccn4)CC3)cnn2-c2ccccc2Cl)CC1	23%	15%	x	x
Cn1c(=O)c2c(nc(CN3CCN(C(=O)c4ccco4)CC3)n2Cc2cccc(Cl)c2)n(C)c1=O	-5%	25µM*	167%	-1%
SMILES	AmpC inh detg	Sm TGR block	AmpC no deterg	FBPA Giardia inh
O=C(CCNc1cccc(Cl)c1)c1cccs1	1%	5.6µM*	-26%	3%
Cc1cc(C)c2c(n1)sc1c(=O)n(-c3cc(Cl)ccc3C)nnc12	20%	-1%	x	x
COc1ccc(Cn2c(C(=O)O)c(CNCc3ccco3)c3ccc(C)cc32)cc1	14%	0%	x	x
COc1cccc(-n2c(/C=C/c3ccc(O)c(O)c3)nc3ccccc3c2=O)c1	-2%	10%	18µM*	-27%
CN(C)[C@@H]1C(=O)C(C(N)=O)=C(O)[C@@]2(O)C(=O)C3=C(O)c4c(O)cccc4[C@@](C)(O)[C@H]3[C@H](O)[C@@H]12	u	8.9µM*	-23%	4.5µM*
Cc1coc(C)c1C(=O)CC1(O)C(=O)N(CCc2ccccc2)c2ccccc21 (stereo not given)	-3%	14µM*	1%	-5%
Cc1ccc(CNC(=O)Nc2ccc(OC(F)(F)F)cc2)n1C	-14%	u	1%	-5%
CC1(C)C(=O)Nc2ccccc2N1C(=O)COC(=O)c1ccc([N+](=O)[O-])o1	x	x	-23%	x
Clc1cccc(C2CCN(Cc3nc(COc4ccccc4)no3)C2)c1 (stereo not given)	-3%	35µM*	18%	-3%
O=C(CSc1oc(-c2ccco2)nc1S(=O)(=O)c1ccccc1)NCC1CCCO1 (stereo not given)	-4%	16µM*	-11%	-2%
Cc1c(C)c2ccc(OCC(=O)NCCN3CCOCC3)c(C)c2oc1=O	-13%	-10%	10%	-1%
COc1ccc(C(=O)ON=C2C=C(C)C(=O)C(C)=C2)cc1	6%	-1%	-6%[2.29 µM]	u
O=S(=O)(/N=C(\c1ccc(Cl)cc1)N1CCOCC1)c1ccccc1	-11%	-4%	0%	5%
O=S(=O)(Nc1cc(C(F)(F)F)ccc1N1CCOCC1)c1ccc2ccccc2c1	4%	1%	27%	1%
CC(=O)c1cccc(NC(=O)C(C)OC(=O)c2cccc(S(=O)(=O)N3CCN(C)CC3)c2)c1 (stereo not given)	u	50µM*	-1%	x
COC(=O)C1CSC(c2ccc(Cl)cc2)N1C(=O)c1ccccc1 (stereo not given)	1%	x	71%	0%
Cc1cccc(C(=O)OCC(=O)c2ccc3c(c2)NC(=O)CO3)c1	x	x	-14%	x
CCOC(=O)OCC1OC(c2ccccc2)C=CC1Oc1ccc2oc(=O)cc(C)c2c1 (stereo not given)	x	x	x	4%[12.9 µM]
Cc1cccc(NC(=O)CSc2ccc(-c3ccco3)nn2)c1	u	20µM*	3%	-10%
COc1cc(/C=N/NC(=O)CSc2cc(C)c(Br)cc2C)ccc1O	2%	-9%	-55%	1%
CN(C)[C@@H]1C(=O)C(C(N)=O)=C(O)[C@@]2(O)C(=O)C3=C(O)c4c(O)cccc4[C@@](C)(O)C3C[C@@H]12 (stereo not given in full)	-18%	-21%	-32%	x
Nc1ccc(Br)c2cccnc12	8%	50µM*	-19%	u
O=C(COC(=O)c1cc([N+](=O)[O-])ccc1Cl)NC1CCCC1	-6%	u	-6%	0%
CC(C)(C)c1cnnn1-c1ccc(C=O)cc1	u	-5%	-17%	-5%
COc1cc(/C=C/CN2CCN(Cc3ccc(C)o3)C(CCO)C2)ccc1O (stereo not given)	1%	13µM*	-12%	-6%
SMILES	AmpC inh detg	Sm TGR block	AmpC no deterg	FBPA Giardia inh
CCOc1ccccc1Oc1c(C)oc2cc(OC(=O)c3ccco3)ccc2c1=O	-1%	35µM*	-22%	-1%
CCCCCCCCCCCCCCCC(=O)OCC(O)C1OC(=O)C(O)=C1O (stereo not given)	x	x	x	5%
COc1ccc(NC(C)=O)cc1S(=O)(=O)N1CCN(C/C=C/c2ccccc2)CC1	-11%	1%	150%	6%
CCCN1CCN(C(=O)c2noc3c2COc2ccc(C)cc2-3)CC1	-15%	5µM*	103%	-9%
CCC(C)NC(=O)/C(=C/c1ccco1)c1ccccc1 (stereo not given)	3%	10µM*	-8%	-21%
CCCCCCNC(=O)N[C@H](C(=O)NCCC[C@H]1CN2C(=NC[C@H]2C)N1CCC(c1ccccc1)c1ccccc1)C(C)O (stereo not given in full)	0%	0.5µM*	233%	u

Screening results as filed in PubChem.
